Each structure is given as a SMILES string. Values joined by “and” are separate entries in the source; they are usually repeats but may differ in a detail not shown here. Equal entries are not always repeated. Records with an inconclusive call do not appear. Active and inactive are the calls of the source. Unless noted, calls follow the shape of the dose curve; as a rule, active = well fitted curve in the direction sought with a large enough effect in the repeat runs; inconclusive = weak or mixed curves; inactive = no such curve, though single readings can be large; an effect the other way counts as inactive or inconclusive.

Experiment [1] in a line: qHTS assay to identify aromatase inhibitors - cell viability counter screen (AID 743084).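 Also: cells stimulated with testosterone during compound exposure; nearly all actives have a fitted effect of over 55% in size.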 In general terms: In qHTS, concentration-response curves come from the screen itself.
Experiment [2] concerns the target Aryl hydrocarbon receptor (Homo sapiens) (UniProt P35869). The experiment can be described thus: qHTS assay to identify small molecule that activate the aryl hydrocarbon receptor (AhR) signaling pathway (AID 743085).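 Also: HG2L7.5c1 human HepG2 liver cells with stably integrated DRE-driven firefly reporter; series mostly up to about 70 µM; nearly all actives have a fitted effect of over 15% in size.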 A digest of the protocol: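 AhR agonist activity is inferred from enhanced light output of a DRE-controlled firefly luciferase reporter in HepG2 cells, measured with ONE-Glo following 24 h treatment at 37C.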

The nature of experiment [3]: qHTS assay to identify small molecule that activate the aryl hydrocarbon receptor (AhR) signaling pathway - cell viability counter screen (AID 743086).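 Also: HepG2 liver cells carrying the AhR DRE luciferase reporter; series mostly up to about 70 µM; nearly all actives have a fitted effect of over 45% in size.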 A digest of the protocol: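 HepG2-AhR-luc (HG2L7.5c1) cells, 4000/well, were preincubated 5 h at 37C, exposed to compound in qHTS format for 24 hr at 37C, then given CellTiter-Fluor for 30 min; viability was read as fluorescence in the reporter wells.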

The target of experiment [4] is Peroxisome proliferator-activated receptor gamma (Homo sapiens) (UniProt P37231). Description: qHTS assay to identify small molecule agonists of the peroxisome proliferator-activated receptor gamma (PPARg) signaling pathway (AID 743094; active = well fitted activation curve with a large enough effect in the signal ratio in the repeat runs, not every such curve was filed as active; the % refers to the signal ratio). An outline of the steps:
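GeneBLAzer PPARg UAS-bla HEK293H cells were plated, rested 5 h, then exposed to compounds for 17 h at 37C. Beta-lactamase activity was read by LiveBLAzer B/G FRET substrate fluorescence after 1 h at room temperature.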

For experiment [5] the target is unchanged. The experiment can be described thus: qHTS assay to identify small molecule antagonists of the peroxisome proliferator-activated receptor gamma (PPARg) signaling pathway (AID 743191; calls by dose curve; also: nearly all actives have a fitted effect of over 30% in size; also: potency is read from the fitted curve at half-maximal effect). An outline of the steps:
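GeneBLAzer PPARg UAS-bla HEK293H cells carrying a UAS-driven beta-lactamase reporter were plated at 3000 cells/well, preincubated 5 h at 37C, then given compound for 17 h at 37C; LiveBLAzer B/G FRET substrate was read after 1 h at room temperature.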

A short description of experiment [6]: qHTS assay to identify small molecule antagonists of the peroxisome proliferator-activated receptor gamma (PPARg) signaling pathway - cell viability counter screen (AID 743194). Also: nearly all actives have a fitted effect of over 55% in size. An outline of the steps: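 PPARg-UAS-bla HEK293H cells were plated, rested 5 h at 37 C, then treated with compounds plus rosiglitazone (50 nM final) for 17 h at 37 C; viability was then read by CellTiter-Glo luminescence after 30 min at room temperature.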

Experiment [7] in a line: qHTS assay for small molecule agonists of the antioxidant response element (ARE) signaling pathway - cell viability counter screen (AID 743203; calls by dose curve; also: nearly all actives have a fitted effect of over 55% in size). A digest of the protocol: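 ARE-bla HepG2 cells were plated, rested 5 h at 37C/5% CO2, then exposed to compounds in DMSO for 16 h. Viability was read as CellTiter-Glo luminescence after 30 min at room temperature, in the same wells as the ARE screen.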

The nature of experiment [8]: qHTS assay for small molecule activators of the heat shock response signaling pathway - cell viability counter screen (AID 743209). Also: nearly all actives have a fitted effect of over 50% in size. An outline of the steps: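 HSE-bla HeLa cells plated overnight, then exposed to Tox21 compounds (23 nL in DMSO) for 5 h at 37 C. After the bla reporter read, CellTiter-Glo was added in the same wells and luminescence read after 30 min at room temperature.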

A short description of experiment [9]: qHTS assay for small molecule activators of the heat shock response signaling pathway (AID 743210; active = well fitted activation curve with a large enough effect in the signal ratio in the repeat runs, with a control signal flat, not every such curve was filed as active; the % refers to the signal ratio;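 also: HeLa cells with beta-lactamase reporter driven by heat shock elements; series mostly up to about 63 µM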). A digest of the protocol: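 Reporter gene assay: HeLa cells stably bearing an HSE-bla construct, compound treatment 5 h at 37 C, LiveBLAzer substrate 2.5 h at RT, fluorescence intensity.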
The nature of experiment [10]: qHTS assay for small molecule agonists of the antioxidant response element (ARE) signaling pathway (AID 743202; active = well fitted activation curve with a large enough effect in the signal ratio in the repeat runs, not every such curve was filed as active; the % refers to the signal ratio; also: potency is read from the fitted curve at half-maximal effect). A digest of the protocol:
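Compounds delivered in DMSO to ARE-bla HepG2 cells (2,000 cells/well, pre-incubated 5 h) and left 16 h at 37 C. LiveBLAzer B/G FRET substrate then added for 2 h at RT before fluorescence reading.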

Sequence of Aryl hydrocarbon receptor (Homo sapiens) (P35869 whole entry, looked up): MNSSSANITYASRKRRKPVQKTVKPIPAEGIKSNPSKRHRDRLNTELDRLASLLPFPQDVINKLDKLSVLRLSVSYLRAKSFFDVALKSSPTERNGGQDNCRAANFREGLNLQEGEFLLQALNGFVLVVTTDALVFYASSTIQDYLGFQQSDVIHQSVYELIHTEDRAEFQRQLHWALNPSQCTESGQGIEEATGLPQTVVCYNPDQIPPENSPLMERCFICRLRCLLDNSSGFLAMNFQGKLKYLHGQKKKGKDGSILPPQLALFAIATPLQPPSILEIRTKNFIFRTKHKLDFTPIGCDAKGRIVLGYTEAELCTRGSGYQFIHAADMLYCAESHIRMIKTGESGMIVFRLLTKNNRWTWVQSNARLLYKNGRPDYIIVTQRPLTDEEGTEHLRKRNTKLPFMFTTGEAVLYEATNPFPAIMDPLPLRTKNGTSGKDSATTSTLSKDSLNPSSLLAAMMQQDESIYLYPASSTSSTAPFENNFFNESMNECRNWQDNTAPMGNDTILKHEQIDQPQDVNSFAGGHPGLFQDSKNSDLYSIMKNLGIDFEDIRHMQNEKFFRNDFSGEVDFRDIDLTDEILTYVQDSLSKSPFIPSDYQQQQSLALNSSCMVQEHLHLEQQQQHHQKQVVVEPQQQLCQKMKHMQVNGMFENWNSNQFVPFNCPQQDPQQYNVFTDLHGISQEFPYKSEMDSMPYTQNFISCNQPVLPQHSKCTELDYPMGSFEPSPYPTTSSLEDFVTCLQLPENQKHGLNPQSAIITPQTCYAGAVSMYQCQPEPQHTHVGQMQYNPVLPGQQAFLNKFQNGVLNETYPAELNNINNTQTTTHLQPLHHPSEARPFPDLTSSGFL
Sequence of Peroxisome proliferator-activated receptor gamma (Homo sapiens) (P37231 whole entry, looked up): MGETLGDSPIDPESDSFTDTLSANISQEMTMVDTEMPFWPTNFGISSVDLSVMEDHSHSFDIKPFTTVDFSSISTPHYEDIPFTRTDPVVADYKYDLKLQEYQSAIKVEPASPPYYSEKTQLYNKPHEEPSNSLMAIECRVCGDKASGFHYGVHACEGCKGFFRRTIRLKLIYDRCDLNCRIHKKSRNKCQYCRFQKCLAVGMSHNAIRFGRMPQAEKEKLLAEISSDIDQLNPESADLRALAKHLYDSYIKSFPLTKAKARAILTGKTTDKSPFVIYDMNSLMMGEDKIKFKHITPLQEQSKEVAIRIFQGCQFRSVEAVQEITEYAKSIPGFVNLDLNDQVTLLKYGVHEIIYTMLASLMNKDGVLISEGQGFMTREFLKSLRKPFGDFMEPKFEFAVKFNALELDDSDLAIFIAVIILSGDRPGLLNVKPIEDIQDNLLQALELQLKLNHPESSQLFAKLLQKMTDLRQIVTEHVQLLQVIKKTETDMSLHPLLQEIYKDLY

In the case of `CC(C)(Cl)Cl`, the call in [1], in experiment [3], in experiment [4], in [6], in experiment [7] and in experiment [8] was inactive. Moreover, the call in experiment [9] was inactive. Also, the Potency result in [2] and in experiment [5] was “inactive” in each case.
For `C[C@]12CC[C@H]3[C@@H](CC[C@@]45O[C@@H]4C(O)=C(C#N)C[C@]35C)[C@@H]1CC[C@@H]2O`, the outcome in experiment [1], in [3], in experiment [6], in experiment [7], in experiment [8] and in experiment [9] was inactive. For the same compound, the Potency entry in [2] was “inactive”. In addition, the Potency in [10] is 30.6 µM (active) and 23.7 µM (active).
Take `C#CC(C)(C)NC(=O)c1cc(Cl)cc(Cl)c1`: the result in experiment [1], in experiment [3], in experiment [6], in [7], in experiment [8] and in [9] was inactive. Also, the Potency entry in experiment [2] and in [10] was “inactive” each time.
Regarding `CCc1cccc(C)c1N(C(=O)CCl)C(C)COC` (stereo not drawn), the outcome in [1], in [3], in experiment [6], in experiment [7], in [8] and in experiment [9] was inactive. Moreover, the Potency entry in experiment [2] is “inactive”. In addition, the Potency in experiment [5] was 21.9 µM (active); in experiment [10], 8.14 µM (active) and 19.3 µM (active).
Consider `OCCN(CCO)CCO`, for which the call in experiment [3], in experiment [6], in [7] and in experiment [8] was inactive. Also, the Potency result in [10] is “inactive”.
In the case of `C=CC(N)=O`, the compound was called inactive in experiment [1], in [3], in [6], in [7], in experiment [8] and in experiment [9]. The Potency entry in experiment [2] and in [10] was “inactive” each time.
Turning to `Clc1ccccc1Cl`, the result in [1], in experiment [3], in [4], in [6], in experiment [7] and in [8] was inactive. Besides, the compound was classed as inactive in [9]. Besides, the Potency entry in experiment [2] and in experiment [10] was “inactive” throughout.
As to `CN(C)N=O`, the compound was classed as inactive in experiment [1], in [3], in experiment [4], in experiment [6], in experiment [7] and in experiment [8]. Besides, the result in experiment [9] was inactive. For the same compound, the Potency entry in [2], in experiment [5] and in [10] was “inactive” throughout.
In the case of `CC(C)OC(=O)Nc1cccc(Cl)c1`, the call in experiment [1], in experiment [3], in [4], in [6], in experiment [7] and in experiment [8] was inactive. The outcome in [9] was inactive. In addition, the Potency result in experiment [2] and in experiment [10] was “inactive” in each case.
For `Cc1ccc(N)cc1Cl`, the outcome in experiment [1], in experiment [3], in experiment [4], in experiment [6], in [7] and in experiment [8] was inactive. Besides, the outcome in experiment [9] was inactive. The Potency result in experiment [5] and in experiment [10] was “inactive” throughout.
For the compound `Cc1cccc([N+](=O)[O-])c1`, the compound was classed as inactive in experiment [1], in experiment [3], in experiment [4], in experiment [6], in [7] and in experiment [8]. Also, the compound was called inactive in [9]. Moreover, the Potency result in experiment [5] and in experiment [10] was “inactive” throughout.

(Values after PubChem BioAssay (Tox21).)
